Several values for one entry are separate records, joined by “and”; a condition that tells them apart may be missing. Equal entries are not always repeated. This is part of a sample that, as a whole, favours compounds with a hit. Of some 79,000 tested, about 15% had one in any assay. Some compounds were tested as several samples or in several runs, with calls that do not always agree. Activity calls are given as the source filed them. No stated cut-off is given here; in the data, active means growth inhibition above about 70%; inactive means the rest.
Columns and labels:
[1] = NCI Yeast Anticancer Drug Screen. Data for the rad52 strain (AID 147);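 further: 0% = growth of vehicle-treated control cultures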; conditions: S. cerevisiae rad52 mutant growth inhibition, stronger effect = higher value
Procedure, shortened: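 Compounds are applied to a genetically defined yeast strain lacking normal DNA damage repair, and inhibition of growth is expressed relative to cultures given vehicle only.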

[2] = NCI Yeast Anticancer Drug Screen. Data for the wt1 strain (AID 149);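 further: 0% = growth of vehicle-treated wt1 cultures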; conditions: S. cerevisiae wt1 strain (SPY 50644) growth inhibition, stronger effect = higher value
Procedure, shortened: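 Using yeast strain wt1, compound-induced growth inhibition was determined against vehicle-treated cultures.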

[3] = NCI Yeast Anticancer Drug Screen. Data for the rad50EPP+ strain (AID 151);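 further: 0% = growth of vehicle-treated control cultures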; conditions: S. cerevisiae rad50 mutant strain, stronger effect = higher value
Procedure, shortened: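 Compounds were applied to the rad50EPP+ yeast strain, which bears a defined DNA repair alteration, and growth inhibition was determined relative to vehicle-treated cultures.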

[4] = NCI Yeast Anticancer Drug Screen. Data for the rad50 strain (AID 155);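 further: 0% = growth of vehicle-only cultures of the same strain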; conditions: S. cerevisiae rad50 strain growth inhibition, stronger effect = higher value
Procedure, shortened: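 Relative growth inhibition (compound vs vehicle) was measured in yeast with a defined repair-gene alteration.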

[5] = NCI Yeast Anticancer Drug Screen. Data for the mec2-1 strain (AID 157); conditions: S. cerevisiae mec2-1 strain, stronger effect = higher value
Procedure, shortened: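 Strain: mec2-1 (DNA repair/cell cycle alteration). Compound exposure, then growth measured; inhibition expressed relative to vehicle.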

[6] = NCI Yeast Anticancer Drug Screen. Data for the rad14 strain (AID 159);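 further: 0% = growth of vehicle-treated control cultures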; conditions: S. cerevisiae rad14 strain growth inhibition, stronger effect = higher value
Procedure, shortened: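 Screen for anticancer potential: a yeast strain altered in DNA damage repair is grown with compound, and reduced growth is quantified against vehicle controls.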

[7] = NCI Yeast Anticancer Drug Screen. Data for the sgs1 mgt1 strain (AID 161);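 further: 0% = growth of cultures given vehicle only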; conditions: S. cerevisiae sgs1 mgt1 strain, stronger effect = higher value
Procedure, shortened: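 Mutant yeast exposed to compound; growth scored against vehicle-only wells.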

[8] = NCI Yeast Anticancer Drug Screen. Data for the CLN2oe strain (AID 163);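 further: 0% = growth of vehicle-only control cultures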; conditions: S. cerevisiae CLN2oe strain, stronger effect = higher value
Procedure, shortened: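 Growth of a genetically modified yeast strain is measured after compound exposure and compared with cultures given vehicle alone.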

[9] = NCI Yeast Anticancer Drug Screen. Data for the cln2 rad14 strain (AID 165);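 further: 0% = growth equal to vehicle treated cultures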; conditions: S. cerevisiae cln2 rad14 strain, stronger effect = higher value
Procedure, shortened: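 Compounds are applied to the cln2 rad14 yeast strain, and growth is then compared with that of vehicle-treated cultures to give inhibition.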

[10] = NCI Yeast Anticancer Drug Screen. Data for the bub3 strain (AID 167); conditions: S. cerevisiae bub3 mutant strain, stronger effect = higher value
Procedure, shortened: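 Screening used yeast with an engineered genetic alteration affecting cell cycle control. Compound-exposed cultures were compared with vehicle cultures, and reduced growth was taken as inhibition.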

[11] = NCI Yeast Anticancer Drug Screen. Data for the wt2 strain (AID 169);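 further: 0% = growth of vehicle-treated yeast cultures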; conditions: S. cerevisiae wt2 strain growth inhibition, stronger effect = higher value
Procedure, shortened: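 This strain belongs to a panel of yeast strains with defined genetic alterations in DNA damage repair or cell cycle control. Compounds are applied, and growth inhibition is measured against vehicle-treated cultures.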

[12] = NCI Yeast Anticancer Drug Screen. Data for the mlh1 strain (AID 171);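 further: 0% = growth of vehicle-treated control cultures of the same strain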; conditions: S. cerevisiae mlh1 strain growth inhibition, stronger effect = higher value
Procedure, shortened: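 Growth of the mutant yeast strain after compound exposure, expressed as inhibition relative to vehicle-only controls.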

[13] = NCI Yeast Anticancer Drug Screen. Data for the sgs1 strain (AID 173);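 further: 0% = growth of vehicle-only control cultures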; conditions: S. cerevisiae sgs1 mutant, stronger effect = higher value
Procedure, shortened: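 Growth of a yeast strain bearing a defined genetic alteration is measured after compound treatment. Inhibition is expressed relative to vehicle-only controls.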

[14] = NCI Yeast Anticancer Drug Screen. Data for the mlh1 rad18 strain (AID 175); conditions: S. cerevisiae mlh1 rad18 strain growth inhibition, stronger effect = higher value
Procedure, shortened: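 Read-out is yeast growth inhibition, calculated against vehicle-only controls. The compound was applied to a strain engineered with DNA damage repair alterations.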

[15] = at 5.0 µM (retest, dose inferred, filed as 0.5)
[16] = at 50.0 µM (retest, dose inferred, filed as 5.0)

Measured: growth inhibition

S=c1sc2c(s1)SCCS2
inactive: [1]; at 1.2 µM 1% | [1]; at 3.7 µM 1% | [1]; at 11.0 µM 4% | [1]; at 33.0 µM 5% | [1]; at 100.0 µM 7% | [2]; at 1.2 µM -1% | [2]; at 3.7 µM 1% | [2]; at 11.0 µM 1% | [2]; at 33.0 µM 0% | [2]; at 100.0 µM 2% | [3]; at 1.2 µM 2% | [3]; at 3.7 µM 3% | [3]; at 11.0 µM 6% | [3]; at 33.0 µM 14% | [3]; at 100.0 µM 9% | [4]; at 1.2 µM 0% | [4]; at 3.7 µM 3% | [4]; [15] 14% | [4]; at 11.0 µM -16% | [4]; at 33.0 µM 5% | [4]; [16] 49% | [4]; at 50.0 µM 13.7% and 58.8% | [4]; at 100.0 µM 6% | [5]; at 1.2 µM 2% | [5]; at 3.7 µM 2% | [5]; [15] -11% | [5]; at 11.0 µM -1% | [5]; at 33.0 µM -2% | [5]; [16] 23% | [5]; at 50.0 µM 5.65% and 50% | [5]; at 100.0 µM 0% | [6]; at 1.2 µM 1% | [6]; at 3.7 µM -4% | [6]; at 11.0 µM -2% | [6]; at 33.0 µM -1% | [6]; at 100.0 µM 5% | [7]; [15] -8% | [7]; [16] 54% | [8]; at 1.2 µM 0% | [8]; at 3.7 µM 0% | [8]; at 11.0 µM -2% | [8]; at 33.0 µM -4% | [8]; at 100.0 µM 0% | [9]; [15] -14% | [9]; [16] 32% | [9]; at 50.0 µM 7.95% and 60.4% | [10]; at 1.2 µM 1% | [10]; at 3.7 µM 2% | [10]; [15] -20% | [10]; at 11.0 µM 6% | [10]; at 33.0 µM 5% | [10]; [16] 49% | [10]; at 50.0 µM 20.4% and 64.8% | [10]; at 100.0 µM 4% | [11]; at 1.2 µM 1% | [11]; at 3.7 µM 2% | [11]; at 11.0 µM 2% | [11]; at 33.0 µM 3% | [11]; at 100.0 µM 4% | [12]; at 1.2 µM 1% | [12]; at 3.7 µM -2% | [12]; at 11.0 µM 5% | [12]; at 33.0 µM 1% | [12]; at 100.0 µM 3% | [13]; at 1.2 µM -1% | [13]; at 3.7 µM -1% | [13]; at 11.0 µM 0% | [13]; at 33.0 µM 0% | [13]; at 100.0 µM 3% | [14]; [15] 46% | [14]; [16] 59% | [14]; at 50.0 µM 20.8% and 57.5%
-2% (inactive) and 75.5% (active): [7]; at 50.0 µM

Oc1[nH]c2ccccc2c1N=NC(=S)N1CCCCC1
active: [1]; at 33.0 µM 97% | [1]; at 100.0 µM 98% | [2]; at 33.0 µM 90% | [2]; at 100.0 µM 98% | [4]; at 33.0 µM 97% | [4]; [16] 99% | [4]; at 50.0 µM 75.5% | [4]; at 100.0 µM 98% | [5]; at 33.0 µM 97% | [5]; [16] 98% | [5]; at 50.0 µM 80.4% | [5]; at 100.0 µM 99% | [6]; at 33.0 µM 97% | [6]; at 100.0 µM 99% | [7]; [16] 99% | [7]; at 50.0 µM 87% | [8]; at 33.0 µM 98% | [8]; at 100.0 µM 99% | [9]; [16] 99% | [9]; at 50.0 µM 84.8% | [10]; at 33.0 µM 91% | [10]; [16] 99% | [10]; at 50.0 µM 90.3% | [10]; at 100.0 µM 96% | [11]; at 33.0 µM 94% | [11]; at 100.0 µM 99% | [12]; at 33.0 µM 96% | [12]; at 100.0 µM 98% | [13]; at 33.0 µM 99% | [13]; at 100.0 µM 99% | [14]; [16] 99% | [14]; at 50.0 µM 86.5%
inactive: [1]; at 1.2 µM 6% | [1]; at 3.7 µM 11% | [1]; at 11.0 µM 19% | [2]; at 1.2 µM -1% | [2]; at 3.7 µM 0% | [2]; at 11.0 µM 4% | [3]; at 1.2 µM 6% | [3]; at 3.7 µM 16% | [3]; at 11.0 µM 28% | [3]; at 33.0 µM 39% | [3]; at 100.0 µM 58% | [4]; at 1.2 µM 5% | [4]; at 3.7 µM 11% | [4]; [15] 11% | [4]; at 11.0 µM 13% | [5]; at 1.2 µM 4% | [5]; at 3.7 µM 6% | [5]; [15] 41% | [5]; at 11.0 µM 23% | [6]; at 1.2 µM 4% | [6]; at 3.7 µM -3% | [6]; at 11.0 µM 9% | [7]; [15] -8% | [8]; at 1.2 µM 2% | [8]; at 3.7 µM -4% | [8]; at 11.0 µM 20% | [9]; [15] 0% | [10]; at 1.2 µM -1% | [10]; at 3.7 µM 5% | [10]; [15] -18% | [10]; at 11.0 µM 15% | [11]; at 1.2 µM 5% | [11]; at 3.7 µM 6% | [11]; at 11.0 µM 13% | [12]; at 1.2 µM 4% | [12]; at 3.7 µM 4% | [12]; at 11.0 µM 16% | [13]; at 1.2 µM 14% | [13]; at 3.7 µM 16% | [13]; at 11.0 µM 28% | [14]; [15] 22%
